Rows were chosen to be rich in hits. Some 3.6% of all compounds tested hit in one or more screens of this group.
Pf apPOL inh – Pf-apPOL inhibitors, biochemical, fluorescence. Plasmodium falciparum apicoplast DNA polymerase (apPOL). Recombinant Pf-apPOL, molecular beacon fluorescence, 1.5 h. inhibition, % at 10 µM. 0.25% of 210,000 active. AID 1794808, 2022
mHTT-CaM PPI inh – mutant huntingtin-calmodulin interaction inhibitors – biochemical, AlphaScreen, primary screen. AlphaScreen His-mHTT/GST-CaM binding, luminescence. AID 1671202, 2021. P42858. inhibition, % at 15 µM. 3.6% of 190,000 active;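 further: 0% = both proteins with DMSO and 100% = one protein alone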
* = called active by the depositor; / = not tested or not shown. No stated cut-off is given here; in the data, active means inhibition above about 50%; inactive means the rest.

SMILES	Pf apPOL inh	mHTT-CaM PPI inh
CCCN1C/C(=C\c2ccc3c(c2)OCO3)C(=O)/C(=C/c2ccc3c(c2)OCO3)C1	1	63*
N#C/C(=C\c1c(F)cccc1Cl)c1nn(CCO)c(N)c1C#N	9	-1
CCc1ccc2c(c1)C1(NN=C(c3ccc(C)cc3)S1)C(=O)N2 (configuration not stated)	2	100*
Cc1ccc(S(=O)(=O)N=C2C=C(Nc3cccc(C)c3)C(=O)c3ccccc32)cc1	-2	82*
CC(=O)Nc1ccccc1C(=O)C(=O)Nc1ccc(C)c(C)c1	2	0
CCOC1=NC2Nc3ccc(Cl)cc3N(C)C2C1c1ccc([N+](=O)[O-])cc1 (configuration not stated)	-2	54*
COc1ccc(OC)c(/C=C/c2ccc3cccc(O)c3n2)c1	2	36
Cc1ccc(NC(=O)N2CCC3(CC2)Nc2cc(F)ccc2-n2cccc23)cc1F	-4	86*
CCc1ccc(S(=O)(=O)N2CCC(CN3CCCCCC3)CC2)cc1	2	100*
CCOC(=O)C1CCCN(C(=O)C2CCN(c3cc(Cl)ccc3C)C2=O)C1 (configuration not stated)	-4	-5
O=C(CSc1cccc2cccnc12)N1CCCCC1	-2	88*
CCOCCCNC(=O)c1cc(Sc2ccccc2Cl)nc2ccccc12	-4	-2
CCS(=O)(=O)NCC1CCN(C(=O)COc2ccccc2)CC1	-6	-9
O=C(Cn1cc(-c2ccc(F)cc2)oc1=O)NCc1ccccc1	-2	-8
O=C(NC1CC1)c1csc(COc2ccc(Cl)cc2)n1	-10	-3
Cc1ccc2[nH]c3c(cc(NCCCO)c4c(=O)c5ccccc5c(=O)c43)oc2c1	-6	60*
CCCCC(=O)Oc1cc(C)[nH]c(=O)c1[N+](=O)[O-]	2	-4
O=C(Nc1ccccc1C(=O)Nc1ccc(Cl)cc1)c1ccccc1Br	-6	1
COc1ccc(-n2cc(C(=O)N3CCN(c4ccc(F)cc4)CC3)c3ccccc3c2=O)cc1	3	78*
Cc1ccc2n1CCN(C(=O)NCc1ccccc1)C2C(C)C (configuration not stated)	-4	2
O=C(CN1CCCCC1)N1N=C(c2ccccc2)CC1c1ccc2c(c1)OCO2 (configuration not stated)	-3	29
COc1ccccc1NC(=O)c1ccc(F)cc1	-2	-6
CCNc1ccc(Cl)cc1[N+](=O)[O-]	5	22
O=C(Nc1ccccn1)c1cc(I)ccc1Cl	-2	-3
COc1ccc2c(c1)OC(=Cc1cc(Br)ccc1OC)C2=O	2	-1
SMILES	Pf apPOL inh	mHTT-CaM PPI inh
Cc1ccc(/C=C/C23NC(=O)CCN2c2ccccc2C3(C)C)cc1 (configuration not stated)	-4	55*
O=C(CSc1nccn1-c1cccc(Cl)c1)Nc1cc(C(F)(F)F)ccc1Cl	-5	13
Cc1ccc(C(=O)Nc2ccc3c(N4CCOCC4)ncnc3c2)cc1	-5	6
COc1cc(OC)cc(C(=O)Nc2ccc(-c3nc4ccccc4s3)cc2[N+](=O)[O-])c1	-4	0
O=C(NC1CCCc2ccccc21)c1csc(-c2ccnc(N3CCCCC3)c2)n1 (configuration not stated)	-2	-22
Cc1cccc(CS(=O)(=O)N2CC(c3nc(Cc4ccccc4)no3)C2)c1	-8	-13
Oc1c(CN2CCCCC2)cc(Cl)c2cccnc12	-7	100*
Cc1ccccc1NC(=O)c1csc(-c2ccc(C)n2C)n1	-5	-6
CC(=O)Nc1cccc(NC(=O)c2ccccc2[N+](=O)[O-])c1	-10	0
O=[N+]([O-])c1ccc(OC2=C(c3ccccc3)N3CCN=C3S2)cc1	-2	33
COc1ccccc1C1CC(c2ccc(Br)cc2)Nc2nc(N)nn21 (configuration not stated)	0	47
Cc1cc2c(cc1C)NC(CC(=O)Nc1ccc([N+](=O)[O-])cc1)C(=O)N2 (configuration not stated)	6	21
COC(=O)[C@H]1CC=C[C@H]2CCN(Cc3ccc(Cl)c(Cl)c3)C(=O)[C@@H]12	-6	68*
Cn1cc(C(c2ccc([N+](=O)[O-])o2)c2cn(C)c3ccccc23)c2ccccc21	0	65*
COCCn1cc2c3c(cccc31)CN(C(=O)c1cc(Cl)ccc1OC)CC2	0	71*

Source: PubChem BioAssay
